SMILES strings stand for the structures. Inconclusive results are not listed. A number with no mark means an inactive call. Calls of active or inactive are those of the source. The call rests on the fitted dose curve; in most records, active means well fitted cell-killing curve with a large enough effect; inconclusive means small, poorly fitted or top-dose-only effect; inactive means flat fitted curve, though single readings scatter.

40 compounds from PubChem BioAssay (NCATS) can be followed below.
On the % scale 0 is the no-effect control and ±100 the full control effect; potency means the concentration at half of the fitted maximal effect.

The assay is described as follows: Cell Viability - LYMP2-021 (AID 974).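 Further: compound exposure lasts 24 hours at 37 °C; nearly all actives have a fitted effect of over 55% in size.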 The conditions noted are these: LYMP2-021 lymphoblastoid cells viability; series mostly up to 92.2 µM; activity change, negative = cytotoxicity: at the top concentration. From the text: NIH Chemical Genomics Center [NCGC]
NIH Molecular Libraries Screening Centers Network [MLSCN]
National Institutes of Environmental Health Sciences [NIEHS]
National Toxicology Program [NTP]
We have developed a 1536-well cell-based assay for quantitative high throughput screening (qHTS) against a number of cell lines to determine in vitro cytotoxicity of small molecules. This particular assay uses a human lymphoblastoid cell line (LYMP2-021) purchased from Coriell Institute for Medical Research.
NCGC Assay Protocol Summary:
The CellTiter-Glo luminescent cell viability assay (Promega) is a homogeneous method to measure the number of viable cells in culture. The end point readout of this assay is based on quantitation of intracellular ATP, an indicator of metabolic activity, using the luciferase reaction. Luciferase catalyzes the oxidation of beetle Luciferin to oxyluciferin and light in the presence of ATP. The luminescent signal is proportional to amount of ATP present.
Using the CellTiter-Glo luminescent cell viability assay, the amount of cellular ATP was measured in the lymphoblastoid cell line with complete culture medium following compound treatment for 24 hours. The assay was performed in opaque white Kalypsys 1536-well plates. In the screen, tetraoctylammonium bromide was used as positive control. Library compounds were measured for their ability to cause acute toxicity in the cell line, as reflected by a decrease in intracellular ATP levels, in a concentration-dependent manner. […] AC50 values were determined from concentration-response data modeled with the standard Hill equation.
qHTS protocol for CellTiter Glo lymphoblastoid cellular assay
[Step] [Parameter] [Value] [Description]
1. Reagent; 5 uL; 2500 lymphoblastoid cells/well
2. Time; 5 hr; 37 C incubation
4. Controls; 23 nL; Tetraoctylammonium bromide 6.4pM to 92 uM
5. Time; 24 hr; 37 C incubation
6. Reagent; 5 uL; CellTiter Glo reagent
7. Time; 30 min; Room Temperature
8. Detection; Luminescence; Viewlux plate reader
Keywords: cell viability, cytotoxicity, lymphoblastoid cell line, luminescence, NTPHTS, NTPHTS_NCGC, NIEHS, DSSTox, MLSMR, MLSCN, NIH Roadmap, qHTS, NCGC
Take `CC1CCC2CC1C2(C)C` (stereo not given): the “activity change, negative = cytotoxicity” value is -8.26%. `CC(=O)OC(C)C`: the “activity change, negative = cytotoxicity” value is 3.03%.

With `CC(=C/C=C/C(C)=C/C=C/C=C(C)/C=C/C=C(C)/C=C/C(=O)O)/C=C/C(=O)O`, the “activity change, negative = cytotoxicity” value was -3.3%.

In the case of `C=CC(=O)OCCCC`, the “activity change, negative = cytotoxicity” value is -4.17%. On the same count and under the same terms, the same measure for `Nc1ccc([N+](=O)[O-])c(N)c1`: -4.64%. On to `CCCCCCC(=O)O`, for which the “activity change, negative = cytotoxicity” value is -5.55%. Still for that read-out and setting: the same measure for `CC(C)(C)c1ccc(OCC2CO2)cc1` (stereo not given): -20.3%; for `Clc1ccccn1`: -3.84%.

Turning to `CCCOCC(C)O` (stereo not given), the “activity change, negative = cytotoxicity” value was -2.38%.

As for `NS(=O)(=O)O`, the “activity change, negative = cytotoxicity” value was 1.49%.

As for `CC(=O)c1nccs1`, the “activity change, negative = cytotoxicity” value was 0.551%. With `CCCCCCO`, the “activity change, negative = cytotoxicity” value is 1.01%. The same measure, in the same setting: the same measure for `CNc1ccc([N+](=O)[O-])cc1`: 1.96%.

As for `Cc1ccc(Cl)cc1`, the “activity change, negative = cytotoxicity” value was -3.31%. Same read-out and setting: under `O=C1OC(=O)c2c(Cl)c(Cl)c(Cl)c(Cl)c21` stands -3.21%. Regarding `CC1=C(/C=C/C(C)=C/C=C/C(C)=C\C=O)C(C)(C)CCC1`, the Potency is 50.1 µM (active). With `CC(=O)c1ccccc1[N+](=O)[O-]`, the “activity change, negative = cytotoxicity” value was -0.192%. The same measure, in the same setting: under `Cc1ccc([N+](=O)[O-])c(N)c1` stands -2.52%; under `CC(=O)OCCC(C)C`, 5.55%. Regarding `O=C(O)CN(CC(=O)O)CC(=O)O`, the “activity change, negative = cytotoxicity” value was -0.0734%. Same read-out and setting: under `CSCCC=O` stands -3.47%; under `CCOc1cc(OCC)c(C(C)=O)cc1OCC`, 2.57%; under `CCNS(=O)(=O)c1ccc(C)cc1`, 0.327%. For `CCC(C)(C)OC`, the “activity change, negative = cytotoxicity” value is -3.92%.

Turning to `O=C(O)c1ccccc1C(=O)O`, the “activity change, negative = cytotoxicity” value was -13.3%. Turning to `CCC(C)O` (stereo not given), the “activity change, negative = cytotoxicity” value was 0.538%. Still for that read-out and setting: the same measure for `O=C(O)CNC(=O)c1ccc(CO)o1`: -5.03%; for `O=C1OC(=O)c2cc([N+](=O)[O-])ccc21`: 5.93%. The same measure, in the same setting: the same measure for `NC(=O)c1cccc([N+](=O)[O-])c1`: 1.17%; for `COc1cccc2sc(N)nc12`: 1.89%; for `Cc1ccccc1C=O`: -0.798%. Turning to `C/C=C(/C)C#N`, the “activity change, negative = cytotoxicity” value was 2.89%. Consider `CC#N`, for which the “activity change, negative = cytotoxicity” value is -2.95%. The same measure, in the same setting: the same measure for `CC(C)=CCC/C(C)=C/C=O`: -3.03%; for `COc1ccc(OC)cc1`: -9.5%.

With `CC(C)Cc1nccs1`, the “activity change, negative = cytotoxicity” value was -0.938%.

With `Nc1cccc(N)c1`, the “activity change, negative = cytotoxicity” value was -4.29%. Consider `O=CNc1ccccc1`, for which the “activity change, negative = cytotoxicity” value is -2.79%. As to `O=C(O)c1cccc([N+](=O)[O-])c1`, the “activity change, negative = cytotoxicity” value is -8.48%. In the case of `Nc1cc(Cl)c([N+](=O)[O-])cc1O`, the “activity change, negative = cytotoxicity” value was -11.5%.
